# Results published in PubChem BioAssay (NCI).
# The panel holds about 83,000 compounds, 20% with a hit somewhere; the sample as a whole holds those more often.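 Testing used 96-well plates and a 48-hour single-concentration exposure. Example: -40 means 40% of the starting cells died.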 Values without a mark were called inactive. Activity calls are given as the source filed them. How the source made its calls: active means growth percent below 10; inactive means the rest.
# Columns and labels:
# Assay in all cases: NCI-60 one-dose screen, 48 h (100 = growth as untreated, 0 = no growth, -100 = all killed)
# Conditions in all cases: 10 µM unless noted
# [1] = tested on: HCT-15 colon
# [2] = tested on: HT29 colon
# [3] = tested on: SNB-75 CNS
# [4] = tested on: SNB-19 CNS
# [5] = tested on: U251 CNS
# [6] = tested on: PC-3 prostate
# [7] = tested on: SK-MEL-5 melanoma
# [8] = tested on: UACC-62 melanoma
# [9] = tested on: LOX IMVI melanoma
# [10] = tested on: SK-MEL-28 melanoma
# [11] = tested on: SK-MEL-2 melanoma
# [12] = tested on: EKVX NSCLC
# [13] = tested on: SN12C renal
# [14] = tested on: UO-31 renal
# [15] = tested on: TK-10 renal
# [16] = tested on: ACHN renal
# [17] = tested on: CAKI-1 renal
# [18] = tested on: A498 renal
# [19] = tested on: CCRF-CEM leukemia
# [20] = tested on: MOLT-4 leukemia
Compound,growth [1],growth [2],growth [3],growth [4],growth [5],growth [6],growth [7],growth [8],growth [9],growth [10],growth [11],growth [12] [%],growth [13],growth [14],growth [15] [%],growth [16],growth [17],growth [18],growth [19],growth [20]
CNC(=O)c1c(NC(=O)c2ccc(C(C)(C)C)cc2)sc2c(CN(C)C)c(O)ccc12,-77.3% (active),0.0225% (active),94.9%,0.882% (active),-29.9% (active),-23.3% (active),-29.5% (active),-85.9% (active),-88.5% (active),-89.1% (active),-53% (active),63.3,4.62% (active),-78.5% (active),87.5,-22.3% (active),-13.1% (active),53.1%,-7.61% (active),-35.5% (active)
Nc1c(C(=O)Nc2ccncc2)sc2nc3c(cc12)CCCCC3,64%,52.9%,93.5%,95.9%,83.7%,83.8%,-0.0144% (active),80.7%,84%,82.5%,93.7%,74.2,78.9%,66.6%,85.9,88.6%,81.6%,74.5%,54.4%,40.3%
COC(=O)C1=C(C)NC(C)=C(C(=O)OCC(C)C)C1c1ccccc1[N+](=O)[O-] (stereo not given),41%,87.3%,68.6%,82.4%,68.8%,35.8%,38%,48.7%,42.4%,87.1%,64.8%,58.3,64.3%,28.3%,80.7,26.8%,21.9%,50.4%,7.1% (active),43.6%
Cc1ccc(C)c(-n2c(-c3ccc(Br)cc3)csc2=NC(=O)c2ccccc2F)c1,57.9%,55.5%,84.6%,93.7%,46.4%,22.7%,46.9%,60.7%,76.9%,96.6%,101%,76.1,85.8%,108%,116,52.9%,76.1%,80.7%,43.4%,30.5%
N#Cc1c(-c2ccccc2)c(C#N)c2c(C#N)c(N)nn2c1N,24.3%,8.55% (active),52.1%,38.1%,20.3%,50.5%,24.7%,19.6%,35.6%,56.8%,9.95% (active),47.3,51.7%,52.1%,67,60.9%,47%,-8.04% (active),13.3%,11.7%
Oc1c(Cl)cc(Cl)c2ccc(Cn3cc(-c4cccc(C(F)(F)F)c4)nn3)nc12,40.5%,89.2%,70%,95.6%,93.6%,83.1%,98.2%,82.1%,23.7%,75.9%,93.8%,80.1,84.6%,73.4%,99.7,47.9%,31.1%,91.1%,6.72% (active),3.08% (active)
CCCn1c(=S)sc2c1nc(C)n1c(Nc3ccccc3)nnc21,74.8%,87.5%,102%,70.8%,60.9%,93.5%,35%,32.3%,66.2%,104%,-0.18% (active),36.6,55.6%,71.6%,86.7,82.8%,93.9%,57.2%,66.3%,31.1%
CCn1c2ccc(O)cc2c2c(C)c3c[n+](C(C)C)ccc3c(C)c21,67.7%,54.8%,49.8%,7.71% (active),13.5%,61%,57.1%,15.1%,30.9%,22.8%,35%,75.4,-1.36% (active),68.3%,105,35.2%,89.8%,68%,36.5%,22.2%
CC1=C(C(=O)n2c3ccccc3c3ccccc32)C(c2cccc([N+](=O)[O-])c2)C(C(=O)n2c3ccccc3c3ccccc32)=C(C)N1,81.9%,104%,82.9%,95.6%,89.5%,80.7%,93.7%,87.6%,87.1%,103%,102%,102,99.9%,71.4%,104,93.4%,77.5%,93.1%,88.7%,83.1%
COc1cc(C(=O)c2c(-c3ccccc3)oc3c(OC)cccc23)cc(OC)c1O,13.5%,6.79% (active),22.2%,25.8%,18.8%,23.5%,19.7%,39.3%,16.1%,62.7%,62%,44.9,27.1%,46.2%,64.6,28.1%,33.1%,-26.1% (active),13.8%,18.7%
CCCCCCCCn1ccc2cc(NC(=O)Cn3cc(CN4CCOCC4)nn3)ccc21,92.4%,108%,100%,92.9%,88.5%,75.2%,86.7%,86.8%,102%,99.8%,100%,87.9,100%,78.3%,108,98.5%,83.9%,99.7%,-31.6% (active),35.8%
O=C(N/N=C/c1ccc([N+](=O)[O-])cc1)c1ccc2nc(-c3ccc(Cl)cc3)[nH]c2c1,29.9%,8.25% (active),69.3%,52%,22.3%,21.4%,2.58% (active),43.7%,-0.908% (active),45.3%,66.7%,49,19.6%,42.6%,89.8,32.3%,42.7%,-0.501% (active),9.87% (active),4.24% (active)
Cc1c2cc[nH]c(=O)c2c(C)c2c1[nH]c1ccc(OC(=O)c3ccccc3)cc12,27.9%,34.1%,39.9%,45%,29.2%,35.9%,-26.9% (active),28.5%,13.7%,25.2%,23.7%,19.7,32.3%,12.9%,34,-9.28% (active),29.1%,61.2%,29.4%,6.99% (active)
C=CC(=O)N1CCN(c2ccc3cccc(NC(=O)c4cnc(C)cn4)c3n2)CC1,21.3%,51.3%,15.4%,62.4%,32.1%,43.5%,61.4%,26.9%,33.4%,68%,29.7%,66.6,9.63% (active),0.645% (active),23.2,5.43% (active),4.05% (active),-12.7% (active),32.1%,35.7%
O=C(/C=C/c1ccccc1)Nc1ncc(Cc2ccccc2)s1,14.2%,4.97% (active),-2.19% (active),42.6%,9.07% (active),23.4%,30.6%,3.28% (active),6.49% (active),47%,26.1%,23.2,32.4%,30.4%,35,26.5%,27.8%,12.6%,20.3%,22.6%
CCOC(=O)c1c(C)nn(CC(O)c2ccccc2)c1NC(=O)Nc1cccc(F)c1 (stereo not given),85.2%,96%,77.3%,94.8%,93.4%,76.8%,94.7%,77.2%,95%,104%,90.9%,91.2,84.1%,74.8%,110,89.7%,83.4%,70.9%,89.3%,88.7%
